What follows are molecules tested on human monocyte-derived macrophages (polarized) (assay: cell shape (eccentricity) Z-score vs DMSO control; higher = more elongated, M2-like morphology). Settings: 5 µM; 24 h; macrophage state: M1-polarized (IFNg + TNFa), cytokines present during treatment.
Procedure: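 Primary-screen hits were rescreened on polarized hMDMs with the differentiating cytokines (IL-4 + IL-13 or IFNg + TNFa) kept in the medium during treatment with compound at 5 uM for 24 h. The eccentricity Z-score vs DMSO wells is averaged over experiments.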

Compound	cell shape (Z-score)
O=C1/C(=C/c2ccccc2)C[C@@]2(O)[C@H]3Cc4ccc(O)c5c4[C@@]2(CCN3CC2CC2)[C@H]1O5	-6.15
COc1cc([C@@H]2c3cc4c(cc3[C@@H](O)[C@H]3COC(=O)[C@H]23)OCO4)cc(OC)c1O	3.2
C=C(C)[C@@H]1[C@H]2OC(=O)[C@@H]1[C@]1(O)C[C@H]3O[C@]34C(=O)O[C@H]2[C@]14C	0.251
CC(C)=CC1C(C(=O)OCc2coc(Cc3ccccc3)c2)C1(C)C (stereo not given)	8.88
CN(C)C(=S)SSC(=S)N(C)C	-4.6
O=C1NC(=O)c2c1c1c3ccccc3[nH]c1c1[nH]c3ccccc3c21	7.76
CN1[C@@H]2CC[C@H]1C[C@@H](OC(c1ccccc1)c1ccccc1N)C2 (stereo not given in full)	-3.5
Clc1ccc(C2=CCCC3CCC2N3)cn1 (stereo not given)	9.06
CC(C)[C@]12O[C@H]1[C@@H]1O[C@]13[C@]1(O[C@H]1C[C@H]1C4=C(CC[C@@]13C)C(=O)OC4)[C@@H]2O	5.54
O=C(O)c1nn(Cc2ccc(Cl)cc2Cl)c2ccccc12	4.43
CCCCCCCCCCCCCC(=O)O[C@@H]1[C@@H](C)[C@@]2(O)[C@@H](C=C(CO)C[C@]3(O)C(=O)C(C)=C[C@@H]23)[C@@H]2C(C)(C)[C@]12OC(C)=O	-6.25
C[C@]12CC[C@@H](O)C[C@@H]1CC[C@@H]1[C@@H]2CC[C@]2(C)[C@@H](C(=O)CO)CC[C@@H]12	3.05
COc1cc2c(c(OC)c1OC)-c1ccc(OC)c(=O)cc1[C@@H](NC(C)=O)CC2	3.12
CCC1(CC)C(=O)NC(=O)NC1=O	-5.4
CC[C@@H]1/C=C/C=C/C[C@H](C)[C@H](O)[C@](C)(O)C(=O)[C@H](C)[C@@H](O)[C@H](C)C(=O)[C@H](C)[C@@H](O)[C@H](C)/C=C/C(=O)O[C@H]2[C@@H](C)[C@@H](CC1)O[C@@]1(CC[C@@H](C)[C@@H](C[C@H](C)O)O1)[C@@H]2C	-9.34
CNc1ccc2oc(C[C@H]3O[C@@]4(CC[C@H]3C)O[C@H]([C@H](C)C(=O)c3ccc[nH]3)[C@H](C)C[C@H]4C)nc2c1C(=O)O	-11.1
COc1ccc2c3c([nH]c2c1)[C@H](CC(C)C)N1C(=O)[C@H](CCC(=O)OC(C)(C)C)NC(=O)[C@@H]1C3	6.14
COc1cc2ccc(=O)oc2c2ccoc12	8.59
C[C@]12CCC(=O)C=C1CC[C@@H]1C2CC[C@]2(C)C(=O)CCC12 (stereo not given in full)	-0.101
CCN1C[C@]2(COC)CC[C@H](OC)[C@]34C1[C@H]([C@H](OC)[C@H]23)[C@@]1(OC(C)=O)C[C@H](OC)[C@]2(O)C[C@@H]4[C@@H]1[C@H]2OC(=O)c1ccc(OC)cc1	-6.97
Clc1ccc(C(OCCN2CCCCC2)c2ccccc2)cc1 (stereo not given)	-5.91
CCn1cc(C(=O)O)c(=O)c2cc3c(cc21)OCO3	3.52
Cc1sc2c(c1C)C(c1ccc(Cl)cc1)=N[C@@H](CC(=O)OC(C)(C)C)c1nnc(C)n1-2	-7.72
CCNC(=O)C[C@@H]1N=C(c2ccc(Cl)cc2)c2cc(OC)ccc2-n2c(C)nnc21	-4.48
CCCN(CCC)C1CCc2cccc(O)c2C1 (stereo not given)	-3.43
c1cc2c(c(N3CCNCC3)c1)OCCO2	-7.3
CCC(=O)CCCCC[C@@H]1NC(=O)[C@H]2CCCCN2C(=O)[C@H]([C@@H](C)CC)NC(=O)[C@H](Cc2cn(OC)c3ccccc23)NC1=O	4.88

Same assay, conditions: 5 µM; 24 h; macrophage state: M2-polarized (IL-4 + IL-13), cytokines present during treatment

Compound	cell shape (Z-score)
CCN1C[C@]2(C)CC[C@H](O)[C@@]34C2[C@H](OC)C([C@@H]13)[C@@]1(O)C[C@H](OC)[C@H]2C[C@@H]4[C@@H]1[C@H]2O	-1.79
O=c1[nH]c2ccccc2n1C1CCN(CCCC(c2ccc(F)cc2)c2ccc(F)cc2)CC1	-5.52
C[C@@]12C(=O)OC(=O)[C@]1(C)[C@H]1CC[C@@H]2O1	-39.6
CC(=O)O[C@H]1CC[C@@]2(C)[C@H](CC[C@@H]3[C@@H]2CC[C@]2(C)[C@@H](C4=CC(=O)OC4)[C@@H](OC(C)=O)C[C@]32O)C1	-23.5
CC(=O)O[C@@H]1CC2C(C)(C)C(=O)C=C[C@]2(C)C2CC[C@]3(C)C(=CC(=O)O[C@H]3c3ccoc3)[C@@]21C (stereo not given in full)	-9.39
CC(=O)O[C@H]1C(=O)[C@@]2(C)[C@H]([C@H](OC(=O)c3ccccc3)[C@]3(O)C[C@H](O)C(C)=C1C3(C)C)[C@]1(OC(C)=O)CO[C@@H]1C[C@@H]2O	-9.61
Fc1ccc(C(OCCN2CCN(C/C=C/c3ccccc3)CC2)c2ccc(F)cc2)cc1	-8.38
C=C1[C@@H](C)[C@H]2[C@H](Cc3ccccc3)NC(=O)[C@]23OC(=O)/C=C/[C@H](O)CCC[C@@H](C)C/C=C/[C@H]3[C@@H]1O	-29.4
Cc1c(C(=O)c2cccc3ccccc23)c2cccc3c2n1[C@H](CN1CCOCC1)CO3	-6.47
CCCC[C@@H](C)[C@@H](OC(=O)C[C@@H](CC(=O)O)C(=O)O)[C@H](C[C@@H](C)C[C@H](O)CCCC[C@@H](O)C[C@H](O)[C@H](C)N)OC(=O)C[C@@H](CC(=O)O)C(=O)O	2.12
CC1=CC(=O)c2c(O)cccc2C1=O	3.72
COc1ccc2c(c1)[nH]c1c(C)nccc12	-11
C(=C\c1ccccc1)/CN1CCN(CCOC(c2ccccc2)c2ccccc2)CC1	3.27
